This is part of a sample that, as a whole, favours compounds with a hit. Of some 83,000 tested, about 20% had one in any assay.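 Plates (96-well) were seeded with cells, treated with compound at one concentration, and incubated for 48 hours before percent growth was determined.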 Active and inactive are the calls of the source. How the source made its calls: active means growth percent below 10; inactive means the rest.
What follows are molecules tested on KM12 colon (assay: NCI-60 one-dose screen, 48 h (100 = growth as untreated, 0 = no growth, -100 = all killed)). Conditions: 10 µM unless noted.
For O=c1c2cc(F)ccc2sc2c(NCCCNCCO)nc3ccc(F)cc3c12, the growth was 24.9% (inactive). For COc1ccc2sc3c(NCCCNCCO)nc4ccccc4c3c(=O)c2c1, the growth was -15.6% (active). With COc1ccc(C(=O)/C=C/c2sc(Cl)nc2Cl)cc1 the growth was 39% (inactive). With O=C(O)c1cn(C2CC2)c2cc(N3CCN(C(=O)Nc4nc(-c5ccc(Cl)cc5)cs4)CC3)c(F)cc2c1=O the growth was 8.97% (active). For Cn1cc(-c2cc3ncnc(Nc4ccc(CC(=O)Nc5cc(C(C)(C)C)nn5C)cc4)c3s2)cn1, the growth was 16.7% (inactive). O=C(Nc1ccc(Cl)cc1F)c1ccccc1O was tested, and the growth was 54.4% (inactive). For Cc1cc(Cl)ccc1NS(=O)(=O)c1ccc(-c2cnc(C3CC3)o2)cc1, the growth was 15.5% (inactive). COc1c(B(O)O)cc(F)cc1-c1nc2ccc3[nH]ncc3c2c2c1CCCC2 was tested, and the growth was -3.54% (active). CCCCCCN(CCCCCC)c1ccc(/C=C2/SC(=O)NC2=O)c(C)c1 was tested, and the growth was 80.3% (inactive). For Cc1[nH]c(C(=O)Nc2ccc(C(=O)NCCN)cc2OC(C)C)c(Cl)c1Cl, the growth was 8.19% (active). With COc1cc(/C=C/c2ccccc2)cc(OC)c1 the growth was 95.6% (inactive). For COC(=O)c1ccc2[nH]c(O)c(C(=Nc3ccc(N(C)C(=O)CN4CCN(C)CC4)cc3)c3ccccc3)c2c1, the growth was 13.9% (inactive). In the case of COc1cc(Nc2nc(NCCN)nc3cc[nH]c(=O)c23)cc(OC)c1, the growth was 76% (inactive). O=c1c2cc(F)ccc2sc2c(NCCN3CCOCC3)nc3ccccc3c12 was tested, and the growth was 26% (inactive). In the case of O=C1c2cccc3cccc(c23)C(=O)N1Nc1nc(N2CCOCC2)nc(N2CCN(c3ccccc3)CC2)n1, the growth was 48.5% (inactive). With c1ccc(OCc2nnc(-c3ccc(Oc4ccccc4)cc3)o2)cc1 the growth was 93.7% (inactive). In the case of C=C1C(=O)O[C@H]2[C@H]1CC/C(COC(=O)CCC(=O)NCCOCCOCC(=O)Nc1ccc(OC)c(C(N)=O)c1O)=C\CC[C@@]1(C)O[C@@H]21, the growth was 102% (inactive). Nc1ccc(Sc2ccc([N+](=O)[O-])c3nonc23)cc1 was tested, and the growth was 96.2% (inactive). Cc1ccc(C(=O)NN2C(=O)CSC2c2cccc([N+](=O)[O-])c2)cn1 (stereo not drawn) was tested, and the growth was 106% (inactive). CCOC(=O)c1[nH]c(C)c(C(=O)OCc2ccccc2C#N)c1C was tested, and the growth was 42.8% (inactive). COc1ccc(-c2nnc(COc3ccc(Cl)cc3Cl)o2)cc1OC was tested, and the growth was 58.9% (inactive). With c1ccc2cc(C[n+]3ccn(CCCCCCCCCCCCn4cc[n+](Cc5ccc6ccccc6c5)c4)c3)ccc2c1 the growth was -86.9% (active). In the case of COc1ccc(-c2nc3sc(-c4ccccc4)cn3n2)cc1, the growth was 29.5% (inactive). For COc1ccc(C2CC(c3ccc(Nc4nc(Nc5ccc(F)cc5)nc(Nc5ccc(Cl)cc5)n4)cc3)=NN2C(C)=O)cc1 (stereo not drawn), the growth was 135% (inactive). With O=C1CN(CCN2CC(=O)N(Cc3ccccc3)C(=O)C2)CC(=O)N1Cc1ccccc1 the growth was 103% (inactive). COc1ccc(-c2cc3c4c(nc5ccccc5c4c2)CC(c2cc(OC)c(OC)c(OC)c2)O3)cc1 (stereo not drawn) was tested, and the growth was 60.4% (inactive). With COc1ccc(C(=O)N=Nc2c(O)n(C)c3ccccc23)cc1 the growth was 95.5% (inactive). In the case of NC1CCN(c2nc(Nc3cccc(C(F)(F)F)c3)c3c(=O)[nH]ccc3n2)CC1, the growth was -67.1% (active). For CC(C)(C)NC(=O)C(OC(=O)c1cccc(Cl)c1)c1ccc(Cl)cc1 (stereo not drawn), the growth was 100% (inactive). With NC(=O)C1(Nc2ccc(Br)cc2)CCCC1 the growth was 109% (inactive). For Cn1cc(-c2cc3ncnc(Nc4ccc(CC(=O)Nc5cc(C(C)(C)C)on5)cc4)c3s2)cn1, the growth was 19.1% (inactive). O=C(Nc1ccc(Br)cc1F)c1cc(Br)ccc1O was tested, and the growth was 3.17% (active). In the case of COc1ccn2c(C(C)=O)cc(C(=O)c3ccc4c(c3)Sc3ccccc3N4)c2c1, the growth was 7.27% (active). With COc1nc2ccccc2cc1-c1nc2c(cnn2-c2ccccc2)c(=O)[nH]1 the growth was 29% (inactive). In the case of Cc1ccc(-c2nc(N3CCN(C(=O)Nc4ccc(Cl)c(C(F)(F)F)c4)CC3)c3ccccc3n2)cc1, the growth was 82.9% (inactive). For CCc1nnc(NC(=O)c2nnn(-c3ccccc3)c2-c2ccco2)s1, the growth was 96.9% (inactive). O=C(Nc1ccc(I)cc1F)c1cc(I)ccc1O was tested, and the growth was 2.37% (active). In the case of CCCCCCNC(=O)Oc1ccc(/C(=C(\C)c2ccc(OC)cc2)c2ccc(OCCN3CCCCC3)cc2)cc1, the growth was 43.5% (inactive).

From PubChem BioAssay (NCI)
